According to the OligoGym collection:

molecular target: SLC20A1; assay: pooled miR-30 sensor sort-seq; sequence = guide strand; conditions: shRNA
Note: reference of the scale not given here.

Sequence	sensor-assay potency score (higher = more potent)
TTGACTGAACTGGACAAGGTTC	-0.668
TTCACGGTGCTATCTATGCTGG	-1.16
TAGCACAAGTAACACTTCCCTC	-0.562
TAGCTCTTTGTACAGGCCGGAA	-1.38
TAGGCAACTGCACTGCACCATT	-0.846
TAGAGTAGAAGCCATATTGGTG	-0.743
TTCAATATCACCAACAGACAAC	-1
TAACAGTCAATAAACTGCTTGC	0.0584

molecular target: SLC22A17; assay: as above; conditions: shRNA

Sequence	sensor-assay potency score (higher = more potent)
TGAAACAGAATGATAGAGCAAG	-0.0667
TATTGAAACAGAATGATAGAGC	-0.514
TGCTCCAGGATCACCTGCCAGC	-1.29
TCACTATCAGCCACCGTGCGGA	-0.275
TCTGTCTGCGGGGTAACCCAGG	-1.27
ATTATAGTCCCAATCCTTGAGG	-1.04
TAGACACCCAGGTCAACACCGG	-0.269
TCCGGCAGCAGCATAATGCTGA	-0.933
AAGGTCAGCAGCACAATCCCGC	-0.694
TTCACTATCAGCCACCGTGCGG	-0.928
TAACCCAGGAACAGGTAGCCGG	-1.09

molecular target: SLC22A1; assay: as above; conditions: shRNA

Sequence	sensor-assay potency score (higher = more potent)
TGGTACATGATCGCCACCGTTC	-1.08
TTTGTGATAACAGCCACCGAGG	-0.671
TATCTTTATTGCTTCAGTGTTT	-0.476
ATGATTATGATGTTTAACCAGT	-1.09
TACATGATCGCCACCGTTCTTC	-0.241
TTCTGCAGAGGATAACTCCATC	-0.998
TTTTGTGATAACAGCCACCGAG	-0.543
TATAGTTCAGCTCCTCCGCAGG	-0.994
TTTCGGTGACATCCTCTTCGAG	-1.03
TGATAGAGCACAGAGTCCGTGA	-0.157
TTCGGTGACATCCTCTTCGAGG	0.00261
TTTATTGCTTCAGTGTTTCTTT	0.132

molecular target: SLC22A7; assay: as above; conditions: shRNA

Sequence	sensor-assay potency score (higher = more potent)
TAATAGGAGAAGTTCACTCCGA	0.0839
TCGGAGGACACTAGCAGTCTAG	-0.985
TTATTTACAGAATCCTCCCCAA	-0.0957
ATGGCAAACATTACATAGCTGA	-0.95
TCTGAGTGGTCGTACTCCCAGC	-1.03
TTACATAGCTGACGGAGGCTGC	-0.245
TTTATTTACAGAATCCTCCCCA	0.685
TTCTGAGTGGTCGTACTCCCAG	-1.56
TGAAGCTGTCCTCACACACTGG	-0.999
